Data published in PubChem BioAssay (NCI).
The panel holds about 83,000 compounds, 20% with a hit somewhere; the sample as a whole holds those more often.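 How to read the values: 0–100, growth inhibition (40 = 60% inhibited); 0, no net growth; -100 to 0, cell death (-40 = 40% of starting cells died; -100 = all dead).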 Activity calls are given as the source filed them. How the source made its calls: active means growth percent below 10; inactive means the rest.

Columns and labels:
Assay in all cases: NCI-60 one-dose screen, 48 h (100 = growth as untreated, 0 = no growth, -100 = all killed)
Conditions in all cases: 10 µM unless noted
NCI-H23 lung = tested on: NCI-H23 lung
NCI-H226 lung = tested on: NCI-H226 lung
NCI-H322M lung = tested on: NCI-H322M lung
HOP-62 NSCLC = tested on: HOP-62 NSCLC
NCI-H460 lung = tested on: NCI-H460 lung
HOP-92 NSCLC = tested on: HOP-92 NSCLC
NCI-H522 lung = tested on: NCI-H522 lung
A549/ATCC NSCLC = tested on: A549/ATCC NSCLC
786-0 renal = tested on: 786-0 renal
COLO 205 colon = tested on: COLO 205 colon

Measured: growth

COc1ccc(C2=C/C(=C\c3ccccc3O)C(=O)N2Cc2ccccc2)cc1
inactive: NCI-H23 lung 85.9% | NCI-H226 lung 94.9% | NCI-H322M lung 77.8% | HOP-62 NSCLC 89.7% | NCI-H460 lung 90% | HOP-92 NSCLC 64.6% | NCI-H522 lung 51.3% | A549/ATCC NSCLC 74% | 786-0 renal 90% | COLO 205 colon 102%

COc1cc2ncnc(Nc3ccc(S(=O)(=O)Nc4cc(C)on4)cc3)c2cc1OCCCN1CCOCC1
inactive: NCI-H23 lung 100% | NCI-H226 lung 94% | NCI-H322M lung 101% | HOP-62 NSCLC 95.8% | NCI-H460 lung 110% | HOP-92 NSCLC 87.4% | NCI-H522 lung 96.8% | A549/ATCC NSCLC 95.3% | 786-0 renal 107% | COLO 205 colon 106%

Cc1ccc2c(n1)C[C@H](C(C)(C)O)CC[C@H]2C
inactive: NCI-H23 lung 103% | NCI-H226 lung 100% | NCI-H322M lung 98.5% | HOP-62 NSCLC 101% | NCI-H460 lung 108% | HOP-92 NSCLC 97.7% | NCI-H522 lung 94.3% | A549/ATCC NSCLC 94.4% | 786-0 renal 97.9% | COLO 205 colon 111%

COc1ccc(N2C(=O)/C(=C/C(Cl)=C/c3ccc([N+](=O)[O-])cc3)SC2=S)cc1
inactive: NCI-H322M lung 31.2%
active: NCI-H23 lung -1.85% | NCI-H226 lung -31% | HOP-62 NSCLC -9.71% | NCI-H460 lung 0.356% | HOP-92 NSCLC -33.8% | NCI-H522 lung -42.5% | A549/ATCC NSCLC -0.282% | 786-0 renal -77.7% | COLO 205 colon -36%

CCOC(=O)CC1C(CNC(=O)NC)OC(n2cnc3c(NC(=O)Nc4ccccc4)ncnc32)C1O[Si](C)(C)C(C)(C)C (stereo not given)
inactive: NCI-H23 lung 91.7% | NCI-H226 lung 75.9% | NCI-H322M lung 90.5% | HOP-62 NSCLC 78.9% | NCI-H460 lung 47.6% | HOP-92 NSCLC 63.1% | NCI-H522 lung 80.2% | A549/ATCC NSCLC 22.4% | 786-0 renal 76.1% | COLO 205 colon 43%

[2H]C([2H])([2H])Oc1ccc(/C=C/C(=O)/C=C(O)/C=C/c2ccc(OC([2H])([2H])[2H])c(OC([2H])([2H])[2H])c2)cc1OC([2H])([2H])[2H]
inactive: NCI-H23 lung 34.3% | NCI-H226 lung 70.6% | NCI-H322M lung 103% | HOP-62 NSCLC 47.7% | NCI-H460 lung 46.7% | HOP-92 NSCLC 72.7% | NCI-H522 lung 14.8% | A549/ATCC NSCLC 32.4% | 786-0 renal 48.9% | COLO 205 colon 30.4%

COc1ccc(NC(=O)c2sc3nc(C)c(C(=O)c4ccccc4)cc3c2N)cc1
inactive: NCI-H23 lung 96.1% | NCI-H226 lung 97.2% | NCI-H322M lung 64.7% | HOP-62 NSCLC 97.7% | NCI-H460 lung 61.3% | HOP-92 NSCLC 111% | NCI-H522 lung 80.8% | A549/ATCC NSCLC 52% | 786-0 renal 96.4% | COLO 205 colon 108%

COc1ccc2c(c1)C(c1c[nH]c3ccccc13)(c1c[nH]c3ccccc13)CCO2
inactive: NCI-H23 lung 53.3% | NCI-H226 lung 64.1% | NCI-H322M lung 66.1% | HOP-62 NSCLC 49.1% | NCI-H460 lung 47.4% | HOP-92 NSCLC 35.6% | A549/ATCC NSCLC 24.1% | 786-0 renal 58.8% | COLO 205 colon 39.9%
active: NCI-H522 lung 6.18%

C#CCOc1ccc(C2=NN(C)C3N=C(Cl)c4ncn(C)c4N23)cc1OCC#C (stereo not given)
inactive: NCI-H23 lung 89.7% | NCI-H226 lung 83.4% | NCI-H322M lung 90.2% | HOP-62 NSCLC 95.5% | NCI-H460 lung 105% | HOP-92 NSCLC 79.8% | NCI-H522 lung 87.3% | A549/ATCC NSCLC 104% | 786-0 renal 105% | COLO 205 colon 102%

FC(F)(F)c1cccc(-c2nnn(Cc3cc(-c4cccc(Cl)c4)no3)n2)c1
inactive: NCI-H23 lung 102% | NCI-H226 lung 101% | NCI-H322M lung 111% | HOP-62 NSCLC 108% | NCI-H460 lung 103% | HOP-92 NSCLC 100% | NCI-H522 lung 99.6% | A549/ATCC NSCLC 100% | 786-0 renal 105% | COLO 205 colon 112%

COC(=O)c1sc(-c2ccc(C)cc2)cc1O
inactive: NCI-H23 lung 99.1% | NCI-H226 lung 109% | NCI-H322M lung 94.2% | HOP-62 NSCLC 109% | NCI-H460 lung 101% | HOP-92 NSCLC 105% | NCI-H522 lung 105% | A549/ATCC NSCLC 103% | 786-0 renal 96.7% | COLO 205 colon 107%

COc1cc(/C=C/C(=O)c2ccc(-n3cc(CN4CCN(c5cc6c(cc5F)c(=O)c(C(=O)O)cn6C5CC5)CC4)nn3)cc2)cc(OC)c1OC
inactive: NCI-H23 lung 77.6% | NCI-H226 lung 74.8% | NCI-H322M lung 88.8% | HOP-62 NSCLC 85.4% | NCI-H460 lung 85.9% | HOP-92 NSCLC 88% | NCI-H522 lung 88% | A549/ATCC NSCLC 90.5% | 786-0 renal 72.2% | COLO 205 colon 112%

NC(=O)[C@@H]1Cc2ccccc2CN1C(=O)c1ccc2c(c1)Cc1ccccc1-2
inactive: NCI-H23 lung 89.4% | NCI-H226 lung 83.2% | NCI-H322M lung 103% | HOP-62 NSCLC 108% | NCI-H460 lung 91.5% | HOP-92 NSCLC 92.9% | NCI-H522 lung 66.9% | A549/ATCC NSCLC 64.9% | 786-0 renal 97.8% | COLO 205 colon 105%

COc1ccc(NC(=O)c2ccc(Cl)cc2Cl)cc1
inactive: NCI-H23 lung 85.3% | NCI-H226 lung 105% | NCI-H322M lung 103% | HOP-62 NSCLC 107% | NCI-H460 lung 97.8% | HOP-92 NSCLC 104% | NCI-H522 lung 97.1% | A549/ATCC NSCLC 96.5% | 786-0 renal 93% | COLO 205 colon 101%

Cc1ccc(Nc2cc(N)nc(N)n2)cc1
inactive: NCI-H23 lung 91.4% | NCI-H226 lung 110% | NCI-H322M lung 98.5% | HOP-62 NSCLC 101% | NCI-H460 lung 101% | HOP-92 NSCLC 90% | NCI-H522 lung 94.3% | A549/ATCC NSCLC 97.3% | 786-0 renal 99.6% | COLO 205 colon 105%

CCCc1cc(CCC)n2nc(N)nc2n1
inactive: NCI-H23 lung 103% | NCI-H226 lung 94.8% | NCI-H322M lung 97.9% | HOP-62 NSCLC 97.5% | NCI-H460 lung 110% | HOP-92 NSCLC 106% | NCI-H522 lung 109% | A549/ATCC NSCLC 112% | 786-0 renal 97.1% | COLO 205 colon 103%

O=C1N/C(=N/N=C(c2ccccc2)c2ccccc2)S/C1=C\c1ccc(Br)cc1
inactive: NCI-H23 lung 94.1% | NCI-H226 lung 84.7% | NCI-H322M lung 95% | HOP-62 NSCLC 98.1% | NCI-H460 lung 98.4% | HOP-92 NSCLC 92.3% | NCI-H522 lung 69.6% | A549/ATCC NSCLC 74.7% | 786-0 renal 98% | COLO 205 colon 104%

O=C1/C(=C/c2ccc(Br)cc2)COc2ccc(O)cc21
inactive: NCI-H23 lung 101% | NCI-H226 lung 95.5% | NCI-H322M lung 95.6% | HOP-62 NSCLC 99% | NCI-H460 lung 102% | HOP-92 NSCLC 99.9% | NCI-H522 lung 15.8% | A549/ATCC NSCLC 91.1% | 786-0 renal 76.4% | COLO 205 colon 86.8%

CCN(CC)c1ccc(/C=N/NC(=O)c2ccccc2Nc2ccnc(C(F)(F)F)c2)c(O)c1
inactive: NCI-H23 lung 40.4% | NCI-H322M lung 39.7% | HOP-62 NSCLC 28% | HOP-92 NSCLC 19.9% | NCI-H522 lung 42.9% | A549/ATCC NSCLC 35.8% | 786-0 renal 16.6% | COLO 205 colon 25.7%
active: NCI-H226 lung 8.93% | NCI-H460 lung 4.43%

C[C@H]1c2ccccc2CN1CCCOc1cc2c(cc1OCC1CC1)C1(CCCC1)C(N)=N2
active: COLO 205 colon -66.4%
inactive: NCI-H23 lung 67.2% | NCI-H226 lung 53.1% | NCI-H322M lung 89.7% | HOP-62 NSCLC 82% | NCI-H460 lung 38.5% | HOP-92 NSCLC 23.2% | NCI-H522 lung 73.7% | A549/ATCC NSCLC 74.1% | 786-0 renal 56.4%

N#Cc1c(-c2ccc(F)cc2)cc(-c2cccc(Cl)c2)[nH]c1=O
inactive: NCI-H23 lung 62.8% | NCI-H226 lung 54.1% | NCI-H322M lung 75.2% | HOP-62 NSCLC 28% | NCI-H460 lung 86.8% | HOP-92 NSCLC 29.7% | NCI-H522 lung 57.9% | A549/ATCC NSCLC 46.3% | 786-0 renal 42.1% | COLO 205 colon 116%

O=C(CSc1nnc(-c2ccc(Cl)c(Cl)c2)n1-c1ccccc1)Nc1ccc(C(=O)/C=C/c2ccc(Cl)cc2)cc1
inactive: NCI-H23 lung 95.4% | NCI-H226 lung 89.1% | NCI-H322M lung 96.9% | HOP-62 NSCLC 91.1% | NCI-H460 lung 99.5% | HOP-92 NSCLC 80.7% | NCI-H522 lung 64.7% | A549/ATCC NSCLC 68.9% | 786-0 renal 88.6% | COLO 205 colon 93.3%

CCOC(=O)CCC(=O)P(=O)(O)O
inactive: NCI-H23 lung 116% | NCI-H226 lung 110% | NCI-H322M lung 103% | HOP-62 NSCLC 97.8% | NCI-H460 lung 113% | HOP-92 NSCLC 38.9% | NCI-H522 lung 84.7% | A549/ATCC NSCLC 96.9% | 786-0 renal 98.6% | COLO 205 colon 93.9%

C#CCOc1cc(/C=N/Nc2nc(-c3ccc(OC)cc3)cs2)ccc1O
inactive: NCI-H23 lung 58.8% | NCI-H226 lung 89.6% | NCI-H322M lung 92.4% | HOP-62 NSCLC 97% | NCI-H460 lung 88.4% | HOP-92 NSCLC 86.3% | NCI-H522 lung 76.1% | A549/ATCC NSCLC 74.2% | 786-0 renal 92.6% | COLO 205 colon 103%

Nc1ncc(-c2ccc3ncnc(N4CCc5cc(F)c(Cl)cc54)c3c2)cc1C=O
inactive: NCI-H23 lung 31.6% | NCI-H226 lung 37.2% | HOP-62 NSCLC 15.2% | NCI-H460 lung 11.8% | NCI-H522 lung 26.7% | COLO 205 colon 19.6%
active: NCI-H322M lung 2.51% | HOP-92 NSCLC -22.8% | A549/ATCC NSCLC 7.18% | 786-0 renal 8.62%
